# Reference: publication PMC4336329 (PLoS ONE, 2015)
# The whole screen tested about 310,000 compounds, of which about 14,000 (4.5%) showed an effect of 50% or more. Effects have a minus sign here. The list comes from a sample in which strong results are over-represented; it also holds similar structures and randomly drawn compounds.
# Target: human ether-à-go-go-related gene (hERG) potassium channel (human, UniProt Q12809)
# Assay: primary screen, population patch clamp on CHO cells stably expressing hERG; higher = less effect of the substance
# 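Also: peak tail current of the secondary pulse compared with the same well before compound.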
# human ether-à-go-go-related gene (hERG) potassium channel, sequence (Q12809 whole entry, looked up): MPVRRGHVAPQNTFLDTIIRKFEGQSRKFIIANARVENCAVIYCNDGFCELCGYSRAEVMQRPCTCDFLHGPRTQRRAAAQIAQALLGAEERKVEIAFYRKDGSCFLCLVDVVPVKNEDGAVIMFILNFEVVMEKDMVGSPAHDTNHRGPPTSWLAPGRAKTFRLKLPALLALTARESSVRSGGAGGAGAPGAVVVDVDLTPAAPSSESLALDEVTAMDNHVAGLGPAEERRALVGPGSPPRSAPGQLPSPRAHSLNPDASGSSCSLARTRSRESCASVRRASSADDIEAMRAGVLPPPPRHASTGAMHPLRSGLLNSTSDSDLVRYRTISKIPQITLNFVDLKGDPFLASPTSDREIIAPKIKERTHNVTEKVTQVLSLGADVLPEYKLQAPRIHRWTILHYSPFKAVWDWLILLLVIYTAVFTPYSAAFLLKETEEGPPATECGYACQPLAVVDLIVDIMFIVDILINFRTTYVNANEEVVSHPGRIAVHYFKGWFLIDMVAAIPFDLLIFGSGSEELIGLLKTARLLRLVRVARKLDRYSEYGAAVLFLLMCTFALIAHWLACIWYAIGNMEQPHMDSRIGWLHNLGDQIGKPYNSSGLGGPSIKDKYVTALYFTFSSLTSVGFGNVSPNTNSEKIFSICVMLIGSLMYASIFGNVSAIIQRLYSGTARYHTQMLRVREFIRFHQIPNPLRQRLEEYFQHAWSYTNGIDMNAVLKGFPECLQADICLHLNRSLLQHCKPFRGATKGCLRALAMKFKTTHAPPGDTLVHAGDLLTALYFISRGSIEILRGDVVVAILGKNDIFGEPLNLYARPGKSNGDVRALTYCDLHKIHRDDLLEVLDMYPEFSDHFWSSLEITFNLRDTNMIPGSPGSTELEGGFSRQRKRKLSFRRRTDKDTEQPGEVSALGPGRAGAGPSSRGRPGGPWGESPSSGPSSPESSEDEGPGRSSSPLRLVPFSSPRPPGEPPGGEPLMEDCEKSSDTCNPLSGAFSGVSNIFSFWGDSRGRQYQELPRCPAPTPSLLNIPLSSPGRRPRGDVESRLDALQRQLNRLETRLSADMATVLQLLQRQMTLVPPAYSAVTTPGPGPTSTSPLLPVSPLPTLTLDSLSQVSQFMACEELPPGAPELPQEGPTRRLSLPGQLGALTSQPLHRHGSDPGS
row,SMILES,"hERG current change (%, negative = inhibition) at 10uM [%]"
1,CCc1c(C)nc2ncnn2c1N1CCCC(C(=O)NCc2cccs2)C1 (stereo not shown),-19.1
2,CN(C)c1ccc(C(=O)c2ccc(N(C)C)c(N)c2)cc1N,-3.79
3,CCCN1CCC(=O)N(CCO)CC1,-3.79
4,CCCNC(=O)c1nn2cc(Br)cnc2c1Br,-69.2
5,CCOC(=O)c1oc2ccccc2c1CN1CCN(C(=O)c2ccccc2)CC1,-41.7
6,CC(C(=O)NCc1ccc2c(c1)OCO2)c1ccc([N+](=O)[O-])cc1 (stereo not shown),-13.6
7,O=C(c1ccc(Cl)cc1)c1cnc(Nc2ccccc2Cl)s1,-1.11
8,CC(=NCc1ccco1)c1c(O)n(-c2ccccc2)c(=O)[nH]c1=O,4.82
9,CCn1c(=O)c(C(=O)CN2CCCc3ccccc32)c(N)n(Cc2ccccc2)c1=O,-6.1
10,Cc1ccc2[nH]c(=O)c(CN(Cc3ccco3)C(=O)c3ccncc3)cc2c1,-43.4
11,N=c1c2c(-c3ccccc3)c(-c3ccccc3)n(Cc3ccco3)c2ncn1Cc1ccco1,-71.2
12,C(=N\C(/N=C/c1ccco1)c1ccco1)/c1ccco1,-5.1
13,CC(C)(O)C#Cc1ccc(CN2CCC(CO)(CCc3ccccc3)CC2)cc1,-39.8
14,Cc1cccn2c(=O)c3cc(C(=O)N4CCOCC4)n(C)c3nc12,-32.1
15,COc1ccc(NC(=O)C(=O)NCCN2CCN(C(=O)c3cccs3)CC2)cc1,-45.1
16,O=C(Nc1cc(S(=O)(=O)N2CCOCC2)ccc1N1CCCC1)c1ccc(F)cc1,-82.3
17,COc1ccc(CCC(=O)NCCS(=O)(=O)N2CCN(c3ccc(OC)cc3)CC2)cc1,7.57
18,CCOC(=O)[C@@H]1[C@H]2COc3ccc(Br)cc3[C@H]2N2C(=O)N(c3ccc(Br)cc3)C(=O)[C@]12C,7.88
19,Cc1ccccc1NC(=O)CSc1nnc(-c2ccoc2C)n1CCc1ccccc1,-59.6
20,COc1ccc(OCCSc2ncc(CO)n2C)cc1,12.4

row,SMILES,"hERG current change (%, negative = inhibition) at 10uM [%]"
1,CC(C)C[C@H]1CN=C(Nc2ccccc2)N1CC1CCC(C)CC1 (stereo partly shown),-50.3
2,Cc1ccccc1CC(=O)Nc1ccc2c(c1)CCC2,18.3
3,c1ccc(NC2=NCCN2CCCC2CCCC2)cc1,-53.4
4,COc1cccc(N(C(=O)c2sc(C)nc2C)C(C(=O)NCC2CCCO2)c2ccccc2)c1 (stereo not shown),-8.87
5,Cc1cc([N+](=O)[O-])nn1CC(=O)Nc1cnc2ccccc2c1,-81.1
6,CSCCC(NC(=O)c1ccco1)C(=O)NCC(c1ccccc1)N(C)C (stereo not shown),-9.02
7,Cl.Clc1ccc(CNCCC2=CCCCC2)cc1,-40
8,O=C(c1ccccc1)c1ccc(N=Nc2c(O)[nH]c(=O)[nH]c2=O)cc1,1.15
9,COc1ccc(S(=O)(=O)NCCSCc2cccc(C)c2)cc1Br,-0.641
10,CCOc1ccc(C(=O)NC(=S)Nc2ccccn2)cc1[N+](=O)[O-],-2.48
11,COC(=O)c1cc2c(ccn2-c2ccc(F)cc2)n1CC(=O)N1CCN(C(=O)c2ccco2)CC1,-66.6
12,CC(=O)c1cccc(NC(=O)CSc2nc(=O)n(CCN3CCOCC3)c3c2CCC3)c1,-17.6
13,CC1CCN(Cc2nnc(-c3cccc(Br)c3)o2)CC1,-0.585
14,COc1ccc(-c2nn(-c3ccccc3)cc2CNCc2cccnc2)c(F)c1,-28.1
15,COc1ccc(/C=C/C(=O)N(Cc2ccccc2)c2ccccn2)cc1OC,-76.6
16,Cc1ccc(-c2ccc(CO)o2)cc1N,9.48
17,CCC(=NCCc1ccccc1)c1c(O)[nH]c(=O)[nH]c1=O,10.1
18,COc1cccc(-c2ccc(NC(=O)C3CCCN(Cc4cnc(N(C)C)s4)C3)cc2)c1 (stereo not shown),8.97
19,O=C(COc1ccccc1)Nc1ccc2c(c1)C(=O)N(CC1CCCO1)C2=O (stereo not shown),6.03
20,N=c1c(C(=O)NCC2CCCO2)cc2c(=O)n3ccccc3nc2n1Cc1ccc(Cl)cc1 (stereo not shown),-77.2

row,SMILES,"hERG current change (%, negative = inhibition) at 10uM [%]"
1,O=C(NC(=S)Nc1cccnc1Cl)c1ccc(Cl)cc1,15.5
2,COc1cc(CCC(=O)N2CCN(c3ccc([N+](=O)[O-])cc3)CC2)cc(OC)c1OC,-78.4
3,CCOC(=O)c1ccc(NC(=O)c2nc[nH]c2C(=O)NCC(=O)OC(C)(C)C)cc1,19.5
4,O=C(Nc1cc(C(F)(F)F)ccc1N1CCOCC1)c1cn2ccccc2n1,-2.98
5,CCCNC(=S)Nc1ccc(Nc2ccccc2)cc1,-15
6,O=C(c1cc(F)ccc1F)C1CCCN(Cc2cccn2-c2ccccn2)C1 (stereo not shown),-77.9
7,O=C1CCCC(O)=C1N=Nc1cccc(S(=O)(=O)N2CCOCC2)c1,-1.24
8,Cc1ccc(S(=O)(=O)c2ncccc2N)cc1,12.4
9,O=C(NCCCc1ccccc1)C(=O)NCC1OCCN1S(=O)(=O)c1cc(F)ccc1F (stereo not shown),-15
10,CC(C)N1CCN(Cc2ccncc2)CC1CCO (stereo not shown),4.5
11,O=C(c1cc(O)c(O)c([N+](=O)[O-])c1)c1ccccc1F,2.56
12,CCC(C)N(C(=O)COC(=O)CNC(=O)c1ccccc1F)C1CCS(=O)(=O)C1 (stereo not shown),4.36
13,CCOc1ccc(N2CC(C(=O)NCCCc3ccccc3)CC2=O)cc1 (stereo not shown),-51.2
14,C=CCNC(=O)/C(=C/c1ccc(Br)cc1)NC(=O)c1ccccc1OC,-45.9
15,Cc1ccc(O)c(-c2cc3ccccc3[nH]2)c1,-15.8
16,COc1ccc(Nc2nnc(SCC3CCCO3)s2)cc1 (stereo not shown),-5.7
17,COc1ccc(CCC(=O)NCCS(=O)(=O)N2CCN(c3ccc(F)cc3)CC2)cc1,-58.8
18,O=C(Nc1ccc(SC(F)F)cc1)c1ccc2nccnc2c1,-17.1
